In PubChem BioAssay AID1159580 (chemical genetic matrix, 2015):
“And” between values parts separate entries of the source, which are not always exact repeats. Equal entries are not always repeated. Hit rate of the full screen: of about 5,500 compounds, about 2,000 (36%) were called active. Roughly 18% stayed inconclusive and do not appear here. Cut-off read from the data, not from the text of the source: active = normalized growth mostly below about 0.91 (no sharp cut-off); inconclusive = no clear call, values can overlap the other calls; inactive = mostly above about 0.92. This is one part of the list.

Experiment: chemical genetic growth profiling, strain panel (AID 1159580);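 note: tested at 20 µM; growth read once vehicle control cultures reached saturation at 30 °C; 1 = growth at the plate median or of vehicle wells; lower values mean less growth of the strain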
Conditions: S. cerevisiae deletion strains, growth OD

Measured: normalized growth

CCN(CC)C(=O)N1CCN(C)CC1
inactive: locus YAL021C, strain ccr4, active compounds read low 0.984 | locus YAL026C, strain drs2, active compounds read low 0.967 | locus YAL030W, strain snc1, active compounds read low 0.967 | locus YBL061C, strain skt5, active compounds read low 0.976 | locus YBR009C, strain hhf1, active compounds read low 0.957 | locus YBR021W, strain FUR4, active compounds read low 0.974 | locus YBR023C, strain chs3, active compounds read low 0.981 | locus YBR171W, strain sec66, active compounds read low 0.99 | locus YBR229C, strain ROT2, active compounds read low 1.01 | locus YBR231C, strain swc5, active compounds read low 0.97 | locus YBR279W, strain paf1, active compounds read low 0.981 | locus YCL011C, strain gbp2, active compounds read low 0.971 | locus YCL016C, strain dcc1, active compounds read low 0.973 | locus YCL029C, strain bik1, active compounds read low 0.999 | locus YCL069W, strain vba3, active compounds read low 0.984 | locus YCR088W, strain abp1, active compounds read low 0.994 | locus YDL005C, strain med2, active compounds read low 0.963 | locus YDL035C, strain GPR1, active compounds read low 1.04 | locus YDL040C, strain nat1, active compounds read low 0.973 | locus YDL074C, strain BRE1, active compounds read low 1.03 | locus YDL101C, strain DUN1, active compounds read low 1.01 | locus YDL134C, strain PPH21, active compounds read low 1.04 | locus YDL185W, strain tfp1, active compounds read low 0.994 | locus YDL192W, strain arf1, active compounds read low 1 | locus YDR001C, strain nth1, active compounds read low 0.958 | locus YDR069C, strain doa4, active compounds read low 0.976 | locus YDR101C, strain arx1, active compounds read low 1 | locus YDR137W, strain rgp1, active compounds read low 0.917 | locus YDR150W, strain NUM1, active compounds read low 1.02 | locus YDR159W, strain sac3, active compounds read low 0.964 | locus YDR162C, strain NBP2, active compounds read low 1.02 | locus YDR195W, strain ref2 0.943 | locus YDR297W, strain sur2, active compounds read low 0.979 | locus YDR318W, strain mcm21, active compounds read low 1.01 | locus YDR334W, strain swr1, active compounds read low 0.982 | locus YDR335W, strain msn5, active compounds read low 0.95 | locus YDR388W, active compounds read low 1 | locus YDR392W, strain spt3, active compounds read low 0.956 | locus YDR502C, strain sam2, active compounds read low 1 | locus YEL003W, strain gim4, active compounds read low 0.965 | locus YEL037C, strain rad23, active compounds read low 0.978 | locus YEL061C, strain CIN8 (second series), active compounds read low 0.973 | locus YEL061C, strain CIN8, active compounds read low 1.01 | locus YER015W, strain faa2, active compounds read low 0.979 | locus YER016W, strain bim1, active compounds read low 0.94 | locus YER110C, active compounds read low 0.991 | locus YER111C, strain swi4, active compounds read low 0.969 | locus YER155C, strain BEM2 (second series), active compounds read low 0.984 | locus YER155C, strain BEM2, active compounds read low 1.01 | locus YER167W, strain BCK2, active compounds read low 1.01 | locus YFR010W, strain ubp6, active compounds read low 0.959 | locus YGL078C, strain dbp3, active compounds read low 0.997 | locus YGL086W, strain mad1, active compounds read low 1.02 | locus YGL167C, strain pmr1, active compounds read low 0.983 | locus YGL173C, strain kem1, active compounds read low 0.986 | locus YGL227W, strain vid30, active compounds read low 0.982 | locus YGL240W, strain doc1, active compounds read low 0.956 | locus YGL248W, strain PDE1, active compounds read low 1.01 | locus YGL253W, strain hxk2, active compounds read low 0.948 | locus YGR078C, strain PAC10, active compounds read low 1.02 | locus YGR135W, strain pre9, active compounds read low 0.996 | locus YGR252W, strain gcn5, active compounds read low 0.912 | locus YHR013C, strain ard1, active compounds read low 0.942 | locus YHR027C, strain rpn1, active compounds read low 0.971 | locus YHR030C, strain SLT2, active compounds read low 1.02 | locus YHR079C, strain IRE1 (second series), active compounds read low 0.993 | locus YHR079C, strain IRE1, active compounds read low 1.02 | locus YHR094C, strain hxt1, active compounds read low 1 | locus YHR129C, strain ARP1, active compounds read low 1.01 | locus YHR142W, strain chs7, active compounds read low 0.954 | locus YHR200W, strain rpn10, active compounds read low 1 | locus YIL066C, strain RNR3, active compounds read low 1.04 | locus YIL073C, strain SPO22, active compounds read low 1.02 | locus YIL125W, strain kgd1, active compounds read low 1 | locus YIR030C, strain dcg1, active compounds read low 1.01 | locus YJL092W, strain hpr5, active compounds read low 0.985 | locus YJL095W, strain BCK1 (second series), active compounds read low 0.965 | locus YJL095W, strain BCK1, active compounds read low 1 and 1.04 | locus YJL115W, strain asf1, active compounds read low 0.946 | locus YJL129C, strain trk1, active compounds read low 0.951 | locus YJL134W, strain LCB3, active compounds read low 1.01 | locus YJL154C, strain vps35, active compounds read low 0.983 | locus YJL164C, strain tpk1, active compounds read low 0.959 | locus YJL166W, strain qcr8, active compounds read low 0.999 | locus YJL168C, strain set2, active compounds read low 0.992 | locus YJL187C, strain SWE1 (second series), active compounds read low 1.01 | locus YJL187C, strain SWE1, active compounds read low 0.973 | locus YJR043C, strain POL32, active compounds read low 1.04 | locus YJR066W, strain TOR1, active compounds read low 0.965
